Several values for one entry are separate records, joined by “and”; a condition that tells them apart may be missing. Equal entries are not always repeated. Among all 5,500 compounds or so, about 2,000 (36%) were called active. Another 18% or so got no clear call; they are omitted. Cut-off read from the data, not from the text of the source: active = normalized growth mostly below about 0.91 (no sharp cut-off); inconclusive = no clear call, values can overlap the other calls; inactive = mostly above about 0.92. The list shows a part of the results.
Test: chemical genetic growth profiling, strain panel (AID 1159580);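 note: tested at 20 µM; growth read once vehicle control cultures reached saturation at 30 °C; 1 = growth at the plate median or of vehicle wells; lower values mean less growth of the strain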
Details: S. cerevisiae deletion strains, growth OD

Measured: normalized growth

C=C1C[C@]23C[C@@]1(O)CC[C@H]2[C@@]12C=C[C@H](O)[C@@](C)(C(=O)O1)[C@H]2[C@@H]3C(=O)O
inactive: locus YAL013W, strain DEP1, active compounds read low 0.998 | locus YAL021C, strain ccr4, active compounds read low 0.976 | locus YAL026C, strain drs2, active compounds read low 1.04 | locus YAL030W, strain snc1, active compounds read low 1.03 | locus YBL061C, strain skt5, active compounds read low 1.02 | locus YBR009C, strain hhf1, active compounds read low 1.02 | locus YBR021W, strain FUR4, active compounds read low 1.01 | locus YBR023C, strain chs3, active compounds read low 1.02 | locus YBR171W, strain sec66, active compounds read low 1.03 | locus YBR229C, strain ROT2, active compounds read low 0.956 | locus YBR231C, strain swc5, active compounds read low 1.03 | locus YBR279W, strain paf1, active compounds read low 1.02 | locus YCL011C, strain gbp2, active compounds read low 1.03 | locus YCL016C, strain dcc1, active compounds read low 0.997 | locus YCL029C, strain bik1, active compounds read low 0.984 | locus YCL069W, strain vba3, active compounds read low 1.03 | locus YCR088W, strain abp1, active compounds read low 1.02 | locus YDL005C, strain med2, active compounds read low 1.03 | locus YDL035C, strain GPR1, active compounds read low 0.982 | locus YDL040C, strain nat1, active compounds read low 1.03 | locus YDL074C, strain BRE1, active compounds read low 1.02 | locus YDL101C, strain DUN1, active compounds read low 0.999 | locus YDL134C, strain PPH21, active compounds read low 1.03 | locus YDL185W, strain tfp1, active compounds read low 0.978 | locus YDL192W, strain arf1, active compounds read low 0.986 | locus YDR001C, strain nth1, active compounds read low 1.03 | locus YDR069C, strain doa4, active compounds read low 1.03 | locus YDR101C, strain arx1, active compounds read low 0.967 | locus YDR137W, strain rgp1, active compounds read low 1.03 | locus YDR150W, strain NUM1, active compounds read low 0.996 | locus YDR159W, strain sac3, active compounds read low 1.04 | locus YDR162C, strain NBP2, active compounds read low 0.976 | locus YDR195W, strain ref2 1 | locus YDR297W, strain sur2, active compounds read low 1.02 | locus YDR318W, strain mcm21, active compounds read low 0.984 | locus YDR334W, strain swr1, active compounds read low 1.02 | locus YDR335W, strain msn5, active compounds read low 1.02 | locus YDR388W, active compounds read low 0.998 | locus YDR392W, strain spt3, active compounds read low 0.885 | locus YDR502C, strain sam2, active compounds read low 1.03 | locus YEL003W, strain gim4, active compounds read low 1.02 | locus YEL037C, strain rad23, active compounds read low 1.02 | locus YEL061C, strain CIN8 (second series), active compounds read low 1.02 | locus YEL061C, strain CIN8, active compounds read low 1 | locus YER015W, strain faa2, active compounds read low 1.02 | locus YER016W, strain bim1, active compounds read low 1.03 | locus YER110C, active compounds read low 0.98 | locus YER111C, strain swi4, active compounds read low 1 | locus YER155C, strain BEM2 (second series), active compounds read low 1 | locus YER155C, strain BEM2, active compounds read low 0.991 | locus YER167W, strain BCK2, active compounds read low 0.989 | locus YFR010W, strain ubp6, active compounds read low 1.03 | locus YGL078C, strain dbp3, active compounds read low 1.02 | locus YGL086W, strain mad1, active compounds read low 1.01 | locus YGL167C, strain pmr1, active compounds read low 1.03 | locus YGL173C, strain kem1, active compounds read low 1.05 | locus YGL227W, strain vid30, active compounds read low 1.02 | locus YGL240W, strain doc1, active compounds read low 1.02 | locus YGL248W, strain PDE1, active compounds read low 1.01 | locus YGL253W, strain hxk2, active compounds read low 1.05 | locus YGR135W, strain pre9, active compounds read low 1.07 | locus YGR252W, strain gcn5, active compounds read low 1.05 | locus YHR013C, strain ard1, active compounds read low 1.02 | locus YHR027C, strain rpn1, active compounds read low 1.03 | locus YHR030C, strain SLT2, active compounds read low 0.996 and 1 | locus YHR079C, strain IRE1 (second series), active compounds read low 0.998 | locus YHR079C, strain IRE1, active compounds read low 0.998 | locus YHR094C, strain hxt1, active compounds read low 0.991 | locus YHR129C, strain ARP1, active compounds read low 0.998 | locus YHR142W, strain chs7, active compounds read low 1.04 | locus YHR200W, strain rpn10, active compounds read low 1.01 | locus YIL066C, strain RNR3, active compounds read low 0.98 | locus YIL073C, strain SPO22, active compounds read low 1.07 | locus YIL125W, strain kgd1, active compounds read low 1 | locus YIR030C, strain dcg1, active compounds read low 0.994 | locus YJL092W, strain hpr5, active compounds read low 1.02 | locus YJL095W, strain BCK1 (second series), active compounds read low 1.02 | locus YJL095W, strain BCK1, active compounds read low 1.06 and 1.01 | locus YJL115W, strain asf1, active compounds read low 1.02 | locus YJL129C, strain trk1, active compounds read low 1.04 | locus YJL134W, strain LCB3, active compounds read low 0.99 | locus YJL154C, strain vps35, active compounds read low 1.03 | locus YJL164C, strain tpk1, active compounds read low 1.01 | locus YJL166W, strain qcr8, active compounds read low 1.03 | locus YJL168C, strain set2, active compounds read low 1.01 | locus YJL187C, strain SWE1 (second series), active compounds read low 1.01 | locus YJL187C, strain SWE1, active compounds read low 1.03 | locus YJR043C, strain POL32, active compounds read low 0.96 | locus YJR066W, strain TOR1, active compounds read low 0.962 | locus YKL009W, strain mrt4, active compounds read low 1.03 | locus YKL068W, active compounds read low 1 | locus YKL085W, strain MDH1 (second series), active compounds read low 0.99 | locus YKL085W, strain MDH1, active compounds read low 0.99 | locus YKL160W, strain elf1, active compounds read low 0.998 | locus YKR001C, strain vps1, active compounds read low 1.01 | locus YKR026C, strain gcn3, active compounds read low 1.02 | locus YKR091W, strain srl3, active compounds read low 1.03 | locus YLL001W, strain dnm1, active compounds read low 0.986 | locus YLL026W, active compounds read low 1.02 | locus YLL041C, strain sdh2, active compounds read low 1.02 | locus YLR027C, strain aat2, active compounds read low 1.03 | locus YLR039C, strain RIC1, active compounds read low 0.989 | locus YLR058C, strain SHM2, active compounds read low 0.98 | locus YLR102C, strain apc9, active compounds read low 0.995 | locus YLR113W, strain HOG1, active compounds read low 0.998 | locus YLR221C, strain rsa3, active compounds read low 1.04 | locus YLR258W, strain gsy2, active compounds read low 1.02 | locus YLR262C, strain YPT6 (second series), active compounds read low 1.03 | locus YLR268W, strain sec22, active compounds read low 0.97 | locus YLR320W, strain mms22, active compounds read low 1.05 | locus YLR342W, strain FKS1, active compounds read low 1.03 | locus YLR357W, strain rsc2, active compounds read low 0.994 | locus YLR370C, strain arc18, active compounds read low 1.02 | locus YLR371W, strain rom2, active compounds read low 0.992 | locus YLR384C, strain iki3, active compounds read low 1.04 | locus YLR418C, strain cdc73, active compounds read low 1.09 | locus YML016C, strain PPZ1, active compounds read low 0.984 | locus YML032C, strain rad52, active compounds read low 0.984 | locus YML120C, strain ndi1, active compounds read low 1.01 | locus YML124C, strain tub3, active compounds read low 0.984 | locus YMR058W, strain fet3, active compounds read low 1.03 | locus YMR078C, strain ctf18, active compounds read low 0.999 | locus YMR125W, strain sto1, active compounds read low 1.01 | locus YMR129W, active compounds read low 1.02 | locus YMR205C, strain PFK2, active compounds read low 1.02 | locus YMR223W, strain ubp8, active compounds read low 1.01 | locus YMR231W, strain pep5, active compounds read low 1.01 | locus YMR263W, strain SAP30, active compounds read low 0.994 | locus YMR307W, strain GAS1, active compounds read low 0.969 | locus YNL067W, strain RPL9B, active compounds read low 1 | locus YNL071W, strain lat1, active compounds read low 1.02 | locus YNL128W, strain TEP1, active compounds read low 0.976 | locus YNL153C, strain GIM3, active compounds read low 1.02 | locus YNL183C, strain NPR1, active compounds read low 0.958 | locus YNL209W, strain ssb2, active compounds read low 1.03 | locus YNL233W, strain BNI4, active compounds read low 1.04 | locus YNL248C, strain rpa49, active compounds read low 1.05 | locus YNL250W, strain rad50, active compounds read low 0.998 | locus YNL271C, strain bni1, active compounds read low 0.982 | locus YNL298W, strain CLA4, active compounds read low 0.987 | locus YNL307C, strain MCK1, active compounds read low 1.01 | locus YNL322C, strain KRE1 (second series), active compounds read low 1 | locus YNR049C, strain mso1, active compounds read low 1.02 | locus YNR052C, strain pop2, active compounds read low 1.03 | locus YOL006C, strain TOP1, active compounds read low 0.967 | locus YOL012C, strain htz1 1.07 | locus YOL147C, strain pex11, active compounds read low 0.99 | locus YOR001W, strain rrp6, active compounds read low 1.04 | locus YOR061W, strain CKA2, active compounds read low 0.962 | locus YOR069W, strain VPS5, active compounds read low 0.996 | locus YOR070C, strain gyp1, active compounds read low 1.01 | locus YOR080W, strain dia2, active compounds read low 1 | locus YOR083W, strain WHI5, active compounds read low 0.997 | locus YOR106W, strain vam3, active compounds read low 0.982 | locus YOR136W, strain idh2, active compounds read low 0.989 | locus YOR144C, strain elg1, active compounds read low 0.991 | locus YOR184W, strain ser1, active compounds read low 0.954 | locus YOR231W, strain MKK1, active compounds read low 0.98 | locus YOR265W, strain rbl2, active compounds read low 1.02 | locus YOR270C, strain vph1, active compounds read low 1.11 | locus YOR290C, strain snf2, active compounds read low 0.985 | locus YOR316C, strain cot1, active compounds read low 0.984 | locus YPL051W, strain arl3, active compounds read low 0.992 | locus YPL078C, strain atp4, active compounds read low 0.995 | locus YPL106C, strain sse1, active compounds read low 0.993 | locus YPL240C, strain hsp82, active compounds read low 1.01 | locus YPL241C, strain CIN2, active compounds read low 0.997 | locus YPL256C, strain CLN2, active compounds read low 0.992 | locus YPR119W, strain clb2, active compounds read low 1.01 | locus YPR141C, strain kar3, active compounds read low 0.981 | locus YPR163C, strain tif3, active compounds read low 0.989 | locus YPR167C, strain met16, active compounds read low 1.01 | strain wtn01, active compounds read low 0.974

Source: PubChem BioAssay AID1159580 (chemical genetic matrix, 2015)
